High-throughput results deposited in PubChem by several laboratories.
A selection: hits, their analogues and other compounds. The true share with any hit is near 1.3%.
NR5A2 inv ag: suppresses constitutive activity of human LRH-1 | HEK293T StAR-luciferase reporter, LRH-1 transfected, 24 h | hit rate 0.13% among 360,000 | O00482 | inhibition, % at 3.6 µM;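 active = inhibition above the mean inhibition of all tested compounds plus 3 SD, cut at about 73% in these data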;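 note: 0% = DMSO wells and 100% = reporter-only cells lacking LRH-1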
NCOA3 inh: inhibitors of human steroid receptor coactivator 3 (SRC3); HEK293 GAL4-SRC3 luciferase reporter, luminescence; inhibition, % at 3.6 µM; hit rate 0.17% among 360,000;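 active = inhibition above a per-campaign cutoff, the mean of all compounds plus 3 SD, cut at about 60% in these data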;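 note: 0% = DMSO-treated cells and 100% = gossypol-treated cells at 36 µM; higher means less SRC3-driven luciferase light from the GAL4 reporter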
COUP-TFII inh: inhibitors of human COUP-TFII (NR2F2). P24468. HEK293T NGFI-A luciferase reporter, luminescence. inhibition, % at 8.6 µM. hit rate 0.7% among 370,000. AID 686940;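 active = inhibition above a per-plate cutoff, mean inhibition of test wells between control levels plus 3 SD, cut at about 38% in these data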;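 note: cells cotransfected with COUP-TFII expression vector driving the NGFI-A reporter; 0% = median of COUP-TF2 test wells and 100% = reporter-only cells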
Target sequence (P24468 whole entry, looked up): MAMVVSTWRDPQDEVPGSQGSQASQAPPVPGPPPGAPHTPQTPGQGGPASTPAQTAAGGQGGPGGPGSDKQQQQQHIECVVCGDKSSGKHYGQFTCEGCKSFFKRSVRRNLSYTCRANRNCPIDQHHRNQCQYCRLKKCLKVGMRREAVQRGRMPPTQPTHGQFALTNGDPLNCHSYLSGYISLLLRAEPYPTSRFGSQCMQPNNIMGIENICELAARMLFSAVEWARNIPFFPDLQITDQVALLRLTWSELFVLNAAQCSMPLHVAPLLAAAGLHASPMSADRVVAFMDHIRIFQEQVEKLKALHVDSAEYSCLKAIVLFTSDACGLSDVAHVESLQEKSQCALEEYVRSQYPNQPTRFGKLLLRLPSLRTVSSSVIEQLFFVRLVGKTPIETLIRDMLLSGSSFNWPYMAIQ
Gli-Sufu antag: antagonists of Gli-Sufu signaling | Sufu-KO-LIGHT fibroblasts, Gli luciferase reporter luminescence | inhibition, % at 5 µM | hit rate 0.74% among 340,000 | AID 588413;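 active = inhibition above about 55%, limit read from the data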;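 note: 0% = DMSO-treated cells and 100% = wells with medium but no cells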
SRC2 inh: human SRC2 (NCOA2) inhibition; Q15596; HEK293 GAL4-SRC2 luciferase reporter, luminescence; inhibition, % at 9 µM; hit rate 0.17% among 370,000; AID 651957;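 active = inhibition above the mean inhibition of all tested compounds plus 3 SD, set per campaign, cut at about 52% in these data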;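 note: 0% = DMSO treated cells and 100% = cells given Gossypol at 36 µM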
SRC1 inh: human NCOA1 inhibition | Q15788 | HEK293 GAL4-SRC1 luciferase reporter, luminescence | inhibition, % at 3.6 µM | hit rate 0.12% among 360,000;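 active = inhibition above the campaign mean plus 3 SD, with each screening campaign given its own cutoff, cut at about 60% in these data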;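 note: 0% = DMSO treated cells and 100% = gossypol at 36 µM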
The depositor's hits bear a star; ! = not active in a repeat.

`Cc1cc(C(=O)N2CCN(c3ccccn3)CC2)no1` gave NR5A2 inv ag 1, NCOA3 inh 89*, COUP-TFII inh 1, Gli-Sufu antag 3, SRC2 inh 2 and SRC1 inh 11.
Screening CCn1c(=NC(=O)CS(=O)(=O)c2ccc(F)cc2)sc2cccc(OC)c21 returned NR5A2 inv ag -8, NCOA3 inh 4, COUP-TFII inh -3, Gli-Sufu antag 48, SRC2 inh -33 and SRC1 inh -4.
For CC1CN(S(=O)(=O)c2ccc(C(=O)NCCCn3ccnc3)cc2)CC(C)O1 (stereo unspecified) the results were NR5A2 inv ag 67, NCOA3 inh 54, COUP-TFII inh 8, Gli-Sufu antag 15, SRC2 inh 47 and SRC1 inh 62*.
`COc1ccc(S[C@]2(C(=O)N3CCN(c4ncccn4)CC3)CC(=O)N(c3ccc(Cl)cc3)[C@@H]2c2ccc(OC)cc2)cc1` gave COUP-TFII inh -3 and SRC2 inh -5.
O=C(C1=NN[C@@H]2C(=O)N(c3cccc(C(F)(F)F)c3)C(=O)[C@H]12)c1ccc2ccccc2n1 was read as NR5A2 inv ag 2, NCOA3 inh 4, COUP-TFII inh 25, Gli-Sufu antag -3, SRC2 inh 59* and SRC1 inh -4.
`Nn1c(SCc2cccc3ccccc23)nnc1-c1cc(-c2ccc(Cl)cc2)n[nH]1` gave COUP-TFII inh 15 and SRC2 inh 14.
Screening CC(C)(C)[C@H](NC(=O)c1cc(Cl)cc(Cl)c1)C(=O)N1CCC[C@H]1C(=O)N[C@H](C#N)CC(=O)O returned COUP-TFII inh -11.
`CCOC(=O)/C(=C\c1ccccc1)C(=O)c1cc(C(C)=O)c(Nc2ccccc2)s1` gave NR5A2 inv ag -1, NCOA3 inh 9, COUP-TFII inh -3, Gli-Sufu antag 11, SRC2 inh 10 and SRC1 inh 5.
Screening Cc1cc(C)cc(Nc2nc(-c3ccc(S(=O)(=O)N4CCCC4)cc3)cs2)c1 returned NR5A2 inv ag 20, NCOA3 inh 30, COUP-TFII inh 13, Gli-Sufu antag -2, SRC2 inh 10 and SRC1 inh 19.
For CC(C)C[C@H](NC(=O)c1nccs1)C(=O)N1CCC[C@H]1C(=O)NCc1ccccc1 the results were COUP-TFII inh -19 and SRC2 inh 4.
For CCCC(=O)NC(c1ccc(N(C)C)cc1)c1ccc2cccnc2c1O (stereo unspecified) the results were NR5A2 inv ag 72, NCOA3 inh 56, COUP-TFII inh -29, Gli-Sufu antag 86*, SRC2 inh 27 and SRC1 inh 16.
For CC(=O)N(C)C1=C(N2CCOCC2)C(=O)c2ccccc2C1=O the results were NR5A2 inv ag 100*, NCOA3 inh 87*, Gli-Sufu antag 23 and SRC1 inh 85*.
For O=C(Cc1ccccc1)Nc1scc(-c2ccccc2)c1C(=O)N1CCOCC1 the results were NR5A2 inv ag -9, NCOA3 inh 23, Gli-Sufu antag 3 and SRC1 inh 2.
For CCN1/C(=C/C=C/c2oc3ccc4ccccc4c3[n+]2CC)Oc2ccc3ccccc3c21 the results were Gli-Sufu antag 74*.
`Cc1ccc(Cl)cc1NC1=C/C(=N\S(=O)(=O)c2cccs2)c2ccccc2C1=O` gave NR5A2 inv ag 6, NCOA3 inh 85*!, COUP-TFII inh -1, Gli-Sufu antag 11, SRC2 inh -29 and SRC1 inh 72*!.
For COC(=O)[C@]12C[C@H](CC(=O)NCc3ccc(OC)c(OC)c3)C(=O)N(CCc3ccc(OC)c(OC)c3)C1=C[C@H](C(C)(C)C)O[C@@H]2C the results were COUP-TFII inh 3 and SRC2 inh 27.
For COCCSc1ncccc1-c1nc2ccccc2[nH]1 the results were COUP-TFII inh 2 and SRC2 inh 10.
CCC(=O)NC(c1ccc(Cl)cc1Cl)c1ccc2cccnc2c1O (stereo unspecified) was read as NR5A2 inv ag 65, NCOA3 inh 56, COUP-TFII inh -16, Gli-Sufu antag 89*, SRC2 inh 16 and SRC1 inh 27.
Screening Cc1ccc[n+](Cc2ccc([N+](=O)[O-])cc2)c1 returned NR5A2 inv ag 5, NCOA3 inh 0, COUP-TFII inh 7, Gli-Sufu antag -1, SRC2 inh -24 and SRC1 inh -5.
CCc1ccc(S(=O)(=O)/N=C2\C=C(Nc3ccc(O)cc3)C(=O)c3ccccc32)cc1 was read as NR5A2 inv ag 90*, NCOA3 inh 89*, Gli-Sufu antag 88* and SRC1 inh 88*.
Screening CCC[C@H]1[C@@H](OC(=O)NCc2cccnc2)CC[C@@]23CCCN2C(=O)CCC[C@@H]13 returned COUP-TFII inh 21.
For CC1CCC(C(C)C)C(OC(=O)C[n+]2cc(-c3ccc(Cl)cc3)n3c2CCCCC3)C1 (stereo unspecified) the results were NR5A2 inv ag 8, NCOA3 inh 23, COUP-TFII inh 7, Gli-Sufu antag 65*, SRC2 inh 6 and SRC1 inh 19.
For COc1ccc(N=C(NN)c2ccc3ccccc3n2)cc1 the results were NR5A2 inv ag 77*, NCOA3 inh 46, COUP-TFII inh 75*, Gli-Sufu antag 49, SRC2 inh 63* and SRC1 inh 54.
`CCCCC(=O)NC(c1ccc(OC)cc1)c1ccc2cccnc2c1O` (stereo unspecified) gave NR5A2 inv ag 103*, NCOA3 inh 36, COUP-TFII inh 12, SRC2 inh 5 and SRC1 inh 14.
Screening COc1cccc(N=Nc2ccc3cccnc3c2O)c1 returned NR5A2 inv ag -8, NCOA3 inh 7, COUP-TFII inh 21, Gli-Sufu antag -5, SRC2 inh -107 and SRC1 inh -37.
Screening Cc1ccc(-c2nc(CSCC(=O)N3CCN(c4ccccn4)CC3)c(C)o2)cc1 returned NR5A2 inv ag 32, NCOA3 inh -1, COUP-TFII inh 47*, Gli-Sufu antag 25, SRC2 inh 3 and SRC1 inh -5.
For Cc1ccc(N(CC(=O)Nc2cc(C)cc(C)c2)S(=O)(=O)c2c(C)noc2C)cc1 the results were NR5A2 inv ag 14, NCOA3 inh -2, COUP-TFII inh -3, Gli-Sufu antag 68*, SRC2 inh 17 and SRC1 inh 1.
O=C(NCc1ccccc1)[C@@H]1CCCN1C(=O)[C@H]1CCCN1C(=O)c1ccccc1C(F)(F)F was read as COUP-TFII inh 4 and SRC2 inh -10.
For Clc1ccc(-c2csc(=Nc3cccnc3)n2CCCn2ccnc2)cc1Cl the results were NR5A2 inv ag -26, NCOA3 inh 46, COUP-TFII inh 36, Gli-Sufu antag 29, SRC2 inh 57* and SRC1 inh 41.
COc1ccc2c(c1)N[C@@](CCNC=O)(c1[nH]c3ccccc3c1CCNC=O)C2=O was read as COUP-TFII inh 12.
`COC(=O)[C@H](CC(C)C)N(Cc1cn(Cc2ccccc2)nn1)S(=O)(=O)c1ccc(F)cc1Br` gave COUP-TFII inh -16 and SRC2 inh 18.
